These results are taken from ChEMBL document CHEMBL4513216, “Probing the Open Global Health Chemical Diversity Library for Multistage-Active Starting Points for Next-Generation Antimalarials” (ACS Infect Dis, 2020).

Hit rate of the full screen: of about 69,000 compounds, about 8,600 (12%) showed an effect of 50% or more. The entries come from a sample that favours strong results as a whole.

This experiment concerns Plasmodium berghei. Nature of the experiment: Screen against P. berghei liver stage (PbLuc), transformed with Luciferase, at 10uM. The experiment is classed as functional, HepG2. As to conditions: tested at 10 uM.
On to `CNc1ccnc(NCCC(=O)Nc2ccccc2OC)n1`, for which the INHIBITION was determined as 49.7%.

On to `O=C1C(N2CC[C@@H](O)C2)CCCN1Cc1cccc(C(F)(F)F)c1` (some centres undefined), for which the INHIBITION was found to be 77.8%.

In the case of `CN1CCN([C@@H]2CCN(CC3CCOC3)[C@H]2Cc2cnn(C)c2)CC1` (some centres undefined), the INHIBITION turned out to be -10.5%.

Take `CC(C)Cc1noc(C2CCN(C(=O)c3cccs3)CC2)n1`: the INHIBITION is recorded as 17%.

As to `O=C(CN1CCC(c2ccnn2CCO)CC1)NCc1cccs1`, the INHIBITION is reported as 10.8%.

On to `CN(Cc1ccco1)C1CCC12CCN(C(=O)c1ccco1)CC2` (centres undefined), for which the INHIBITION is recorded as -77.5%.

Turning to `CN(C)c1nccc(C2CCN(C3CCCCC3O)CC2)n1` (centres undefined), the INHIBITION is 27.6%.

With `O=C1CC(c2cccnc2)c2c(c(C(=O)O)cn2-c2ccccc2F)N1` (centres undefined), the INHIBITION is on record as 19.4%.

Regarding `CN1CCCC1CNC(=O)CCOc1ccc(Cl)cc1` (centres undefined), the INHIBITION is -11.98%.

As for `COCc1cc(O)nc(C2CCCN(Cc3cccc(OC)c3)C2)n1` (centres undefined), the INHIBITION is given as 57.5%.

For `O=C(c1ccoc1)N1CC[C@@H]2O[C@H](COCc3ccccn3)CC[C@@H]21`, the INHIBITION was 34.1%.

Take `COc1ccc(C2CCCCCN2S(C)(=O)=O)cc1` (centres undefined): the INHIBITION worked out at 27.4%.

Consider `O=C(CCc1ccncc1)N1CCc2cc(Cl)cc(Cl)c2C1`, for which the INHIBITION was found to be 49.7%.

Consider `Cc1cccc(N2CCN(Cc3nc(CC4CC4)no3)CC2)n1`, for which the INHIBITION was 32.7%.

On to `COc1ccc(CNc2cnn(C)c(=O)c2Cl)cc1`, for which the INHIBITION worked out at 52.3%.

With `CC(C)c1noc(-c2ccc(NCC3CCCOC3)nc2)n1` (centres undefined), the INHIBITION was found to be -118%.

For the molecule `Cc1n[nH]c(C(=O)NCc2ccnc(OCC(F)(F)F)c2)c1Br`, the INHIBITION came out at 81.5%.

With `Cc1c(C)n(-c2ccccn2)c2nc3c(c(N)c12)CCCCC3`, the INHIBITION amounted to 32.2%.

For the molecule `CN1N=C(C(=O)NCCc2ccc(OC3CCCC3)cc2)CCC1=O`, the INHIBITION is given as 45.4%.

In the case of `COCC(=O)N1CCC2(CC(=O)N(c3cccc(F)c3)C2)C1` (centres undefined), the INHIBITION turned out to be 63.1%.

Take `O=c1[nH]c2ncccc2n1C1CCCCC1`: the INHIBITION was 1.41%.

For `Cn1cccc1C(=O)N1CCC2(CCN2c2ncccn2)C1` (centres undefined), the INHIBITION was found to be 72.2%.

For `CC(C)c1nn(C)c(N(C)C)c1CNCc1ccccc1CO`, the INHIBITION was determined as -9.05%.

Take `CCOc1ncccc1NC(=O)c1ccc(C)s1`: the INHIBITION was found to be 23.2%.

Regarding `N#Cc1cccc(N2CCC(CO)(CCOc3ccccc3)CC2)n1`, the INHIBITION came out at 17.4%.

`CN(Cc1ccncc1)C1CC2(CCN(C(=O)c3ccnnc3)CC2)C1`: the INHIBITION stood at -5.63%.

For `COc1ccc2c(c1)NC(=O)C2OC(=O)CCc1ccc(F)cc1` (centres undefined), the INHIBITION was 14.9%.

Take `Cn1ccnc1CN1CCC2(CC1)CN(c1ccccc1)C(=O)CO2`: the INHIBITION is recorded as -4.88%.

For the molecule `Cc1ccc(NC2CCN(C(=O)COCC3CC3)CC2)nn1`, the INHIBITION amounted to 56.6%.

`Cn1ccc(C(=O)N2CCOC(c3ccc(C(N)=O)cn3)C2)n1` (centres undefined): the INHIBITION was determined as 22%.

With `Cc1nonc1NC(=O)C1SCCc2ccccc21` (centres undefined), the INHIBITION is -92.8%.

Consider `CC(C)S(=O)(=O)NCc1cccnc1Oc1ccc(F)cc1F`, for which the INHIBITION turned out to be 56.3%.

As to `COCCOCC(=O)N1CCC2(CCCN(C3CCOCC3)C2=O)C1` (centres undefined), the INHIBITION is -7.7%.

Regarding `Cc1nnc([C@@H]2CC[C@@H]3[C@@H](CCN3C3CCOCC3)O2)o1`, the INHIBITION is 60.3%.

For `COc1ccc2c(c1)OCC(Cc1ccc(N(C)C)nc1)C2` (centres undefined), the INHIBITION was 14.9%.

As to `COC(=O)CNC(=O)c1c(-n2cnnn2)sc2c1CCCC2`, the INHIBITION is listed as -5.59%.

`CCc1cc(=O)[nH]c(SCc2ccccn2)n1`: the INHIBITION stood at -35.5%.

Consider `O=C(NC(CC(F)(F)F)c1ccc(Cl)cc1)c1nc(=O)[nH][nH]1` (centres undefined), for which the INHIBITION is -7.17%.

Take `Cc1cnccc1CN(C)Cc1c[nH]nc1-c1ccc(F)cc1F`: the INHIBITION turned out to be 18.6%.

With `COC(C)(C)CNC(=O)c1cn(-c2cccc(Cl)c2F)nn1`, the INHIBITION was 18.7%.

As for `CCCc1nn(Cc2csc(C(C)C)n2)c(=O)o1`, the INHIBITION stood at 29.4%.

With `O=C1CC2(CCN(Cc3ccncc3)C2)CN1c1cccc(F)c1` (centres undefined), the INHIBITION was -11.6%.

With `c1cn2c(n1)CN(C1CCOCC1)CC(CN1CCCC1)C2` (centres undefined), the INHIBITION amounted to 29%.

As to `CN(Cc1ccco1)Cc1cnc2n1CCN(S(C)(=O)=O)CC2`, the INHIBITION is listed as 31.9%.

With `CN(C)C(=O)c1cccc(C2CNCCN2C)c1` (centres undefined), the INHIBITION came to 15.255%.

On to `CN(C)C(=O)CN1CCCCC1c1nc(N)ncc1-c1ccccc1` (centres undefined), for which the INHIBITION is recorded as 19.3%.

Consider `CC(=O)N1CCc2c(nc(N(C)C)nc2NCCC2CCCCO2)C1` (centres undefined), for which the INHIBITION is reported as 45.1%.

For `O=C1CCC2(CCNCC2)CN1Cc1nnc2ccccn12`, the INHIBITION amounted to 42.1%.

On to `c1ncc2c(n1)CN(Cc1nc(-c3ccsc3)no1)CC2`, for which the INHIBITION worked out at -16%.

`CCn1nc(C)c(NC(=O)CN2CC[C@@H](F)C2)c1C`: the INHIBITION was found to be 24.5%.

As for `CCSCc1nc(O)c2nnn(C3CCN(Cc4ccco4)CC3)c2n1`, the INHIBITION was determined as 32.5%.

Turning to `COC(=O)c1cccn1C1CCN(Cc2cnc3ccccn23)CC1`, the INHIBITION stood at 66.8%.

As to `O=C1NC(C(=O)NCc2cccnc2Oc2ccccc2F)CO1` (centres undefined), the INHIBITION was -12.1%.

Consider `CCCNCc1ccc(-c2ccnc3[nH]ccc23)cc1`, for which the INHIBITION is reported as 78.8%.
